The list is not random: actives were taken first. Their share in the collection is about 21%.
NS1 function inh – qHTS Assay for Inhibitors of Influenza NS1 Protein Function. Potency, µM (highest dose often 46.1 µM). actives 0.4% (n = 270,000); calls by dose curve; further: actives are rising curves; nearly all actives have a fitted effect of over 50% in size
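Read-out: OD600 growth recovery of NS1-expressing budding yeast. Cells grown overnight at 30C in -URA glucose medium, washed, resuspended and diluted 1:100 in 2% galactose assay medium, pH 6.0. Same strain lacking NS1 served as positive control.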
Pf growth 96h – Primary qHTS for delayed death inhibitors of the malarial parasite plastid, 96 hour incubation; P. falciparum luciferase reporter growth, 96 h; Potency, µM (top dose mostly 28.7 µM), hits mostly inhibitors; AID 504834, 2011; actives 6.9% (n = 320,000)
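Two parasite generations (96 h, 37 C, 5% CO2) of compound exposure in infected erythrocytes (0.05% parasitemia, 2% hematocrit). Luciferase-reporter P. falciparum; decreased luminescence indicates inhibited growth, aimed at apicoplast-acting delayed death.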
Pf growth 48h – Primary qHTS for delayed death inhibitors of the malarial parasite plastid, 48 hour incubation. actives 5.9% (n = 310,000). Potency, µM (doses to about 28.7 µM), usual class: inhibitors. P. falciparum luciferase growth in erythrocytes, 48 h. AID 504832, 2011
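Cell-based growth assay: transgenic P. falciparum expressing firefly luciferase, cultured in red cells within RPMI 1640 containing 0.5% w/v Albumax, 24 mM bicarbonate and gentamycin. A drop in luciferase activity indicates inhibition.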
SARS PLpro yeast – qHTS of Yeast-based Assay for SARS-CoV PLP. S. cerevisiae expressing SARS-CoV PLpro, growth rescue. Potency, µM (doses to about 32.9 µM), most hits filed as activators. actives 0.19% (n = 330,000); calls by dose curve; further: nearly all actives have a fitted effect of over 55% in size
CHX counter – Cycloheximide Counterscreen for Small Molecule Inhibitors of Shiga Toxin; AID 2314, 2010; max response, %; actives 12% (n = 300,000); cell reporter, cycloheximide protein synthesis inhibition counterscreen; in the data active means max response mostly above about 13%, no sharp cut-off; inactive means mostly below about 14%; further: read at 38.3 µM for the half of the compounds with a filed dose
Shiga toxin inh – A qHTS for Small Molecule Inhibitors of Shiga Toxin; Vero cells, Shiga toxin protein synthesis inhibition reporter; inhibition, % at 38.7 µM; actives 9.2% (n = 290,000); in the data active means inhibition mostly above about 28%, no sharp cut-off; inactive means mostly below about 43%
Of the large screens only hits and unclear results are named; the others gave an inactive call. Unless noted, the call rests on the fitted dose curve; in most records, active means well fitted inhibition curve with a large enough effect; inconclusive means small, poorly fitted or top-dose-only effect, or another doubt; inactive means no such curve, though single readings can be large or run the other way.

O=S(=O)(N/N=C\c1cn(-c2ccccc2)nc1-c1ccccc1)c1ccccc1	none
Cc1ccc(S(=O)(=O)N2CCCCC2)cc1C(=O)Nc1ccccn1	Pf growth 96h 2.1µM, Pf growth 48h 3.3µM
COC(=O)c1sc(Nc2ccccc2)nc1C	SARS PLpro yeast inconclusive, CHX counter 35, Shiga toxin inh 104
CN1CCc2nc(SCC(=O)OC(C)(C)C)c(C#N)cc2C1	CHX counter 35, Shiga toxin inh 79
COc1ccc(OCCCC(=O)Nc2cc(S(=O)(=O)N3CCCCC3)ccc2OC)cc1	Pf growth 96h 9.28µM, Pf growth 48h 11.7µM (no result: NS1 function inh, CHX counter, Shiga toxin inh)
c1ccn2c(SCc3cn4ccsc4n3)nnc2c1	CHX counter 40, Shiga toxin inh 54 (no result: Pf growth 96h)
Cc1cc(NC(=O)CCCn2cnc([N+](=O)[O-])n2)no1	none
O=C(CCc1ccc(O)c(O)c1)N/N=C/c1ccc2c(c1)OCO2	Pf growth 96h inconclusive, Pf growth 48h inconclusive, CHX counter 33.1
CC1(C)N(O)CC(c2cccs2)=[N+]1[O-]	none (no result: Pf growth 96h)
CCCC[C@H]1C2=C3[C@@H](CC(C(=O)OC)=C[C@@H](C(=O)OC)[C@H]3C(C)(C)C2=O)n2c(=O)n(C)c(=O)n21	none (no result: NS1 function inh, Pf growth 96h, Pf growth 48h, SARS PLpro yeast)
CCCC(=O)Nc1sc2c(c1C(=O)Nc1ccccn1)CCCC2	Pf growth 48h inconclusive
Cc1nn(-c2ccccc2)c(C)c1/C=N/NC(=O)c1cc(-c2cccc3ccccc23)n[nH]1	NS1 function inh inconclusive, Pf growth 96h inconclusive, Pf growth 48h inconclusive
CCC(CO)NCc1ccc(OCC(=O)Nc2cccc(C(F)(F)F)c2)c(OC)c1 (configuration not stated)	none
CN(Cc1ccccc1)C(=O)[C@H](Cc1ccc2ccccc2c1)NC(=O)[C@@H]1C[C@@H](O)CN1C(=O)c1cn(C)c2ccccc12	none (no result: NS1 function inh, Pf growth 96h, Pf growth 48h, SARS PLpro yeast)
CCOC(=O)C1=C(C)NC2=C(C(=O)CC(C)(C)C2)C1c1coc2ccccc2c1=O (configuration not stated)	Pf growth 48h inconclusive
N#C/C(=C\c1cn(Cc2ccccc2)c2ccccc12)C(=O)NCc1ccco1	Pf growth 96h inconclusive, Pf growth 48h inconclusive, CHX counter 29
Cc1cccc(OCC(=O)NCc2cc(C)nc3ccccc23)c1	Pf growth 96h 9.28µM (no result: NS1 function inh)
O=C(N/N=C\c1ccc2c(c1)CCC2)c1ccccc1O	none (no result: Pf growth 96h, Pf growth 48h, SARS PLpro yeast, CHX counter, Shiga toxin inh)
COC(=O)CN1C(=O)C(C)(C)Oc2ccc(C(=O)Nc3ccccc3F)cc21	none
C#CCOCCOCCOCCNc1nc(N2CCN(C(=O)[C@H]([C@@H](C)O)n3cc(CCCCN)nn3)CC2)nc(N2CCN(C(=O)[C@H](CCCCN)n3cc(CCC(=O)O)nn3)CC2)n1	none (no result: NS1 function inh, CHX counter, Shiga toxin inh)
COc1ccc(NC(=O)c2ccccc2F)cc1Cl	CHX counter 29, Shiga toxin inh 35 (no result: Pf growth 48h)
COc1ccc(-c2cn(CCO)c(CCN)n2)cc1	none (no result: NS1 function inh, CHX counter, Shiga toxin inh)
Cc1nc2ccc(NC(=S)N3CCCC3)cc2nc1C	Pf growth 96h inconclusive
COCCOC1CCN(C(=O)c2cc(COc3ccc(F)cc3F)on2)CC1	Pf growth 96h inconclusive, CHX counter 22.8
COCCN1CC(CNC(=O)c2cc(COc3ccc(C)c(C)c3)on2)CC1=O (configuration not stated)	none
Cc1ccc(F)cc1NC(=O)CCc1c(C)nn(-c2ccc(N3CCCCC3)nn2)c1C	Pf growth 48h inconclusive, CHX counter 31
CC(C)(C)C(=O)N1CCN(c2ncnc3scc(-c4ccccc4)c23)CC1	Pf growth 96h 13.1µM (no result: Pf growth 48h)
C=CCn1c(SCc2c(C)noc2C)nc2sc(C)c(C)c2c1=O	Pf growth 96h 9.3µM (no result: Pf growth 48h)
COc1ccc(CC(=O)Nc2cccc(-c3nnc(-c4cccc(C)c4)o3)c2)cc1OC	Pf growth 48h inconclusive, CHX counter 46, Shiga toxin inh 52 (no result: Pf growth 96h)
O=C(CSC1=NS(=O)(=O)c2ccccc2N1)Nc1cccc(F)c1	none (no result: NS1 function inh, CHX counter, Shiga toxin inh)
CC1(C)Cc2cccc(OCC(=O)N3CCN(S(=O)(=O)c4ccccc4)CC3)c2O1	Pf growth 96h 4.65µM, Pf growth 48h inconclusive
CCOC(=O)c1[nH]c2ccc(OC)cc2c1NC(=S)N1CCN(c2cccc(C)c2C)CC1	Pf growth 48h inconclusive, CHX counter 17
COc1cnc(-c2ccccc2)nc1Oc1ccc(C(C)(C)C)cc1	Pf growth 96h inconclusive, Pf growth 48h inconclusive
Cc1ccc(C(=O)OCC(=O)c2cc(C)n(CC3CCCO3)c2C)cc1 (configuration not stated)	CHX counter 40.0, Shiga toxin inh 107.5
Cc1cc(C)c(C#N)c(N2CCCC(C(N)=O)C2)n1 (configuration not stated)	Pf growth 96h 11.7µM
CNC(=O)c1cc(C(=O)c2ccc(Cl)cc2)c[nH]1	CHX counter 24.1, Shiga toxin inh 56.0 (no result: Pf growth 48h)
O=C(CN1C(=O)NC2(CCc3ccccc32)C1=O)c1ccccc1 (configuration not stated)	none
COc1ccc(C(=O)NCCOC(C)C)cc1OC1CCN(C(C)=O)CC1	Pf growth 96h 10µM
O=C(O)c1cc(S(=O)(=O)N2CCN(C(c3ccccc3)c3ccccc3)CC2)ccc1Cl	Pf growth 96h 9.28µM, Pf growth 48h 11.7µM
c1ccc(-n2cnnc2SCc2nc3ccccc3s2)cc1	CHX counter 60, Shiga toxin inh 61 (no result: Pf growth 48h)
O=C(NNC(=O)C1CCN(c2ncccn2)CC1)c1ccncc1	none
CC(=O)c1cc(Cl)ccc1OCc1cccc(S(=O)(=O)N2CCOCC2)c1	Pf growth 96h inconclusive, Pf growth 48h inconclusive (no result: NS1 function inh, CHX counter, Shiga toxin inh)
CN1C(C(=O)NCc2ccc(OC(F)(F)F)cc2)CC2Cn3c(nc4cc(Cl)c(Cl)cc43)C21 (configuration not stated)	Pf growth 96h inconclusive, Pf growth 48h inconclusive
CCN(CC)c1ccc(/C=N/OC(C)C(=O)Nc2ccc(C)cc2)cc1 (configuration not stated)	none
O=c1c2ccccc2nc2n1CCS2	Pf growth 96h inconclusive
C=CCc1cc(F)c(S(=O)(=O)N2CCN(S(=O)(=O)c3ccc4c(c3)OCCO4)CC2)cc1F	none (no result: NS1 function inh, Pf growth 96h, Pf growth 48h, SARS PLpro yeast)
Cn1cc(CN2CCN(CC(C)(C)C)C(CCO)C2)c2ccccc21 (configuration not stated)	Pf growth 96h 1.5µM
O=C(NCC1CCCO1)C1CCCN(S(=O)(=O)c2ccc(Cl)cc2)C1 (configuration not stated)	none
COc1ccc(OC)c(NC(=O)COC(=O)/C=C/c2ccc(Cl)cc2)c1	none
CC1(C)Oc2ccc(C(=O)Nc3ccccc3F)cc2N(CC(=O)N2CCOCC2)C1=O	Pf growth 96h inconclusive, CHX counter 12
O=C1CCCC2=C1C1c3ccccc3C(=O)N1c1ccc(C(=O)c3ccccc3)cc1N2 (configuration not stated)	Pf growth 48h 2.3µM
CCCc1cc(O)c2c(C)cc(=O)oc2c1	Pf growth 96h 11.7µM, Pf growth 48h inconclusive
